Measurements taken from PubChem BioAssay (NCI).
This is part of a sample that, as a whole, favours compounds with a hit. Of some 83,000 tested, about 20% had one in any assay.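 Assay: single dose, 48 h. Readout: percent growth (0 = no net growth; negative = cell death). Active: <10.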 Unmarked numbers belong to inactive results. The source made the active and inactive calls.

How the values were obtained:
Assay in all cases: NCI-60 one-dose screen, 48 h (100 = growth as untreated, 0 = no growth, -100 = all killed)
Settings in all cases: 10 µM unless noted
DU-145 prostate = test system: DU-145 prostate
K-562 leukemia = test system: K-562 leukemia
MALME-3M melanoma = test system: MALME-3M melanoma
MDA-MB-231 breast = test system: MDA-MB-231 breast
RXF 393 renal = test system: RXF 393 renal
SF-268 CNS = test system: SF-268 CNS
SF-295 CNS = test system: SF-295 CNS
SF-539 CNS = test system: SF-539 CNS
UACC-257 melanoma = test system: UACC-257 melanoma
M14 melanoma = test system: M14 melanoma
HCT-15 colon = test system: HCT-15 colon
HT29 colon = test system: HT29 colon
SNB-19 CNS = test system: SNB-19 CNS
U251 CNS = test system: U251 CNS
PC-3 prostate = test system: PC-3 prostate
SK-MEL-5 melanoma = test system: SK-MEL-5 melanoma
UACC-62 melanoma = test system: UACC-62 melanoma
LOX IMVI melanoma = test system: LOX IMVI melanoma
SK-MEL-28 melanoma = test system: SK-MEL-28 melanoma

Compound	growth (DU-145 prostate)	growth (K-562 leukemia)	growth (MALME-3M melanoma)	growth (MDA-MB-231 breast)	growth (RXF 393 renal)	growth (SF-268 CNS)	growth (SF-295 CNS)	growth (SF-539 CNS)	growth (UACC-257 melanoma)	growth (M14 melanoma)	growth (HCT-15 colon)	growth (HT29 colon)	growth (SNB-19 CNS)	growth (U251 CNS)	growth (PC-3 prostate)	growth (SK-MEL-5 melanoma)	growth (UACC-62 melanoma)	growth (LOX IMVI melanoma)	growth (SK-MEL-28 melanoma)
CCCn1cnc2c(c1=N)C(c1ccc(F)cc1)c1sc3c(F)cccc3c1O2 (configuration not stated)	76.6%	16.9%	54.1%	63.3%	52.2%	49.6%	27.7%	32.6%	73.4%	39.3%	28%	63.6%	35.4%	30.8%	50.1%	42.2%	12.1%	43.4%	56%
CCN1C(=O)N(CC)C2Nn3c(s/c(=C\c4ccccc4Br)c3=O)=NC21 (configuration not stated)	13.6%	10.7%	59.5%	19.7%	28.4%	50.1%	25.2%	-20.1% (active)	46.1%	9.07% (active)	18.6%	4.78% (active)	26.6%	4.95% (active)	32.1%	13%	22.8%	20.9%	42.1%
NC(=O)c1cccc([C@@H]2O[C@H](CO)[C@@H](O)[C@H]2O)c1	66.5%	27%	103%	55.5%	73.3%	48%	65.7%	14.4%	97.7%	17.1%	12.8%	54%	54.2%	41.1%	47.8%	97.4%	88.6%	91.5%	62.1%
C=CCn1c(SCC(=O)Nc2ccc(/C(C)=N/O)cc2)nnc1-c1cc(-c2ccc(S(N)(=O)=O)cc2)nc2ccccc12	105%	38.8%	88.9%	74.1%	93.5%	67.1%	98.4%	64.2%	92.7%	93.5%	96.5%	105%	70.3%	67.2%	80.2%	65.6%	69.7%	27%	
COC(=O)N1CC(Oc2ccccn2)C2CC1c1ccccc1O2 (configuration not stated)	115%	114%	104%	89.7%	95.1%	102%	104%	99.4%	88%	102%	98.8%	103%	94.5%	104%	94.4%	99.4%	89.5%	96.8%	94.8%
N#C/C(=C\c1ccc(-c2cccc(C(F)(F)F)c2)o1)c1ccccc1	102%	87.1%	96.4%	74.4%	101%	107%	89.1%	95.6%	103%	84.5%	62.5%	86.3%	99.1%	100%	90.4%	92.6%	71.4%	86.5%	98.4%
Cc1ccc(C(=O)c2ccc(CC(=O)N=Nc3c(O)[nH]c4ccc(Br)cc34)n2C)cc1	97.8%	83.5%	111%	88.4%	87%	87.7%	99.1%	92.4%	105%	91.3%	96.7%	105%	89%	92.6%	89.3%	95.9%	94.6%	88.9%	102%
